Experimental data: PubChem BioAssay (NCI)
The panel holds about 83,000 compounds, 20% with a hit somewhere; the sample as a whole holds those more often.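 How to read the values: 0–100, growth inhibition (40 = 60% inhibited); 0, no net growth; -100 to 0, cell death (-40 = 40% of starting cells died; -100 = all dead).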 The source made the active and inactive calls. The calls were made as follows: active = growth percent below 10; inactive = the rest.

What was measured:
Experiment in all cases: NCI-60 one-dose screen, 48 h (100 = growth as untreated, 0 = no growth, -100 = all killed)
Conditions in all cases: 10 µM
[1] = tested on: 786-0 renal
[2] = tested on: MALME-3M melanoma
[3] = tested on: UACC-257 melanoma
[4] = tested on: SN12C renal
[5] = tested on: TK-10 renal
[6] = tested on: ACHN renal
[7] = tested on: CAKI-1 renal
[8] = tested on: A498 renal
[9] = tested on: RPMI-8226 leukemia
[10] = tested on: OVCAR-8 ovarian
[11] = tested on: OVCAR-5 ovarian
[12] = tested on: SK-OV-3 ovarian
[13] = tested on: IGROV1 ovarian
[14] = tested on: OVCAR-3 ovarian
[15] = tested on: NCI/ADR-RES ovarian
[16] = tested on: T-47D breast
[17] = tested on: BT-549 breast
[18] = tested on: MDA-MB-435 melanoma
[19] = tested on: MCF7 breast
[20] = tested on: HCT-116 colon

Measured: growth

C[C@H]1[C@H](OC(=O)CCC(=O)Nc2cnccn2)O[C@@H]2OC3(C)CC[C@H]4[C@H](C)CC[C@@H]1[C@@]24OO3
inactive: [1] 53.6% | [2] 27.5% | [3] 56.1% | [4] 45.3% | [5] 42.2% | [6] 25.4% | [7] 42.8% | [8] 101% | [9] 21.5% | [10] 20.7% | [11] 35.2% | [12] 77.4% | [13] 25.7% | [14] 34.6% | [15] 19.1% | [16] 22.1% | [17] 24% | [18] 16.1% | [19] 24.4% | [20] 14.6%

CCOP(=O)(OCC)C(NC(C)=O)C(=O)SCCN (stereo not given)
inactive: [1] 103% | [2] 105% | [3] 96.2% | [4] 97.9% | [5] 99.5% | [6] 112% | [7] 101% | [8] 91.7% | [9] 109% | [10] 109% | [11] 104% | [12] 117% | [13] 110% | [14] 147% | [15] 105% | [16] 99.6% | [17] 111% | [18] 111% | [19] 95.5% | [20] 111%

COc1ccc(/C=C/C(=O)c2nc3ccccc3n2Cc2ccc(Br)cc2)cc1
active: [19] 9.99%
inactive: [1] 64.7% | [2] 73.1% | [3] 72.3% | [4] 90.4% | [5] 110% | [6] 77.5% | [7] 68% | [8] 122% | [9] 22.5% | [10] 77.5% | [11] 89.6% | [12] 91.7% | [13] 65.8% | [14] 60% | [15] 61.5% | [16] 31.1% | [17] 70.3% | [18] 61.1% | [20] 32%

O=C(/C=C/c1cccc(Br)c1)c1nc2ccccc2n1Cc1ccc(Br)cc1
inactive: [5] 10.4% | [7] 16.6% | [8] 81.5% | [12] 65.4%
active: [1] -79% | [2] -36.5% | [3] 6.73% | [4] -10.1% | [6] -30.5% | [9] -34.8% | [10] -8.23% | [11] -50.4% | [13] -8.02% | [14] -51.5% | [15] -48.8% | [16] -0.946% | [17] -44.7% | [18] -31.2% | [19] -32.8% | [20] -96%

COc1ccc2cc([C@H](C)C(=O)[Se]CCC#N)ccc2c1
active: [1] -83.9% | [2] -44.7% | [3] -76.9% | [4] -16.8% | [5] -90.4% | [6] -50% | [7] -94% | [8] -71.1% | [9] -17.8% | [10] -82.9% | [11] -31.8% | [12] -70.6% | [13] -51.7% | [14] -61% | [15] -14.4% | [17] -8.75% | [18] -69.7% | [19] -8.25% | [20] -62%
inactive: [16] 12%

COCCOCCOCCOc1ccc(-n2cc(-c3ccc(O[C@H]4O[C@@H]5OC6(C)CC[C@H]7[C@H](C)CC[C@@H]([C@H]4C)[C@@]57OO6)cc3)nn2)cc1
inactive: [1] 56.7% | [3] 39.7% | [4] 83% | [5] 36.7% | [6] 17.4% | [7] 25% | [8] 93.8% | [9] 20.9% | [10] 22.2% | [11] 72% | [12] 84% | [13] 50.2% | [14] 46% | [15] 34.2% | [16] 17.3% | [18] 19.3% | [19] 14.9% | [20] 37.3%
active: [2] 8.12% | [17] 3.83%

C[C@H]1[C@H](OC(=O)CCC(=O)N(CCCc2cn(-c3ccc(CN4CCOCC4)cc3)nn2)CCNc2ccnc3cc(Cl)ccc23)O[C@@H]2OC3(C)CC[C@H]4[C@H](C)CC[C@@H]1[C@@]24OO3
active: [1] -65% | [2] -90% | [3] -69.8% | [9] 3.71% | [17] 5.43% | [20] -8.13%
inactive: [4] 23.2% | [5] 48.8% | [6] 23.1% | [7] 21.4% | [8] 93.6% | [10] 19.4% | [11] 42.1% | [12] 74.2% | [13] 38% | [14] 38.3% | [15] 26.1% | [16] 25.4% | [18] 18.4% | [19] 11.2%

C#CCCCN(CCNc1ccnc2cc(Cl)ccc12)C(=O)CCC(=O)O[C@@H]1O[C@@H]2OC3(C)CC[C@H]4[C@H](C)CC[C@@H]([C@H]1C)[C@@]24OO3
inactive: [1] 46.9% | [2] 20.3% | [3] 29.3% | [4] 36.1% | [5] 50.1% | [6] 29.4% | [7] 41.4% | [8] 96% | [9] 24.9% | [10] 17% | [11] 45.1% | [12] 79.3% | [13] 41.1% | [14] 25.7% | [15] 16.2% | [16] 27.9% | [17] 37.3% | [18] 21.2% | [19] 14.2% | [20] 19.4%

COc1cc(OC)c(/C=C/C(=O)c2nc3ccccc3n2Cc2ccc(F)cc2)c(OC)c1
inactive: [1] 85% | [2] 105% | [3] 98.3% | [4] 77.3% | [5] 109% | [6] 75.2% | [7] 56.2% | [8] 130% | [9] 78.4% | [10] 79.7% | [11] 112% | [12] 88.2% | [13] 101% | [14] 98.4% | [15] 78.2% | [16] 61.8% | [17] 77.8% | [18] 83.5% | [19] 56.1% | [20] 74.8%

CC[C@]12C=CCN3CC[C@@]4(c5ccc(OC)cc5N(C)[C@H]4[C@@](O)(C(=O)OC)[C@@H]1OC(=O)CCCC[P+](c1ccc(OC)cc1)(c1ccc(OC)cc1)c1ccc(OC)cc1)[C@@H]32
active: [1] -92.9% | [2] -97.2% | [3] -93.4% | [4] -95.3% | [5] -88.2% | [6] -49.2% | [7] -78.5% | [8] -54.7% | [9] -68.8% | [10] -90.2% | [11] -98.6% | [12] -82.5% | [13] -92% | [14] -71.8% | [16] -46.6% | [17] -96.7% | [18] -88.5% | [19] -82.6% | [20] -94.9%
inactive: [15] 84.3%
